Screening results deposited in PubChem BioAssay by several laboratories.
sEH inh = blocks human soluble epoxide hydrolase activity; P34913; recombinant human sEH enzymatic activity assay; inhibition, % at 2 µM; actives 0.34% (n = 91,000); in the data active = inhibition above about 80%
Target sequence (P34913 whole entry, looked up): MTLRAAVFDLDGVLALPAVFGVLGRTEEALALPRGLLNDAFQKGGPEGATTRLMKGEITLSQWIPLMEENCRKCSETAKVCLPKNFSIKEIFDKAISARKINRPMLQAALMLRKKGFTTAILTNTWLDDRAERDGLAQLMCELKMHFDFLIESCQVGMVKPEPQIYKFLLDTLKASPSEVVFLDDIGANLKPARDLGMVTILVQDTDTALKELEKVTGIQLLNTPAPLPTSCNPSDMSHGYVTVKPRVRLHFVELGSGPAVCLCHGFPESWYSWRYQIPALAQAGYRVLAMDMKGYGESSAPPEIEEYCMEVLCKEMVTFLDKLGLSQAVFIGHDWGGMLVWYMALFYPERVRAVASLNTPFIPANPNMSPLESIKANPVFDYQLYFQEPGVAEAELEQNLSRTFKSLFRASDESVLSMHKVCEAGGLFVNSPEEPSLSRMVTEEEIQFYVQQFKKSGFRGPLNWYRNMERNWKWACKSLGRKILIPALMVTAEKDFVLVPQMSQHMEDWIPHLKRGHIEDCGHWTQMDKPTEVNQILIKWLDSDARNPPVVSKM
sEH activator = increases human soluble epoxide hydrolase activity. activation, % at 2 µM. AID 717. purified human sEH enzymatic activity, activator screen. P34913. actives 0.04% (n = 91,000); in the data active = activation above about 37%
SDO1 yeast rescue = compounds rescuing growth of sdo1-depleted yeast, bone marrow failure model. z-score at 10 µM. actives 0.21% (n = 140,000). AID 817. S. cerevisiae sdo1-depleted JHY4D growth rescue, OD600 30 h; hits give high values; pdr5 snq2 efflux-pump mutant strain;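 active = z-score above 3 at both the 24 hr and the 30 hr optical density reads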;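 also: z-score against mean and SD of all compound wells on the same plate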
E-sel TNF inh = TNF alpha driven E-selectin expression inhibition; HUVEC TNFa-induced E-selectin immunofluorescence, high content; inhibition, % at 2 µM; actives 0.71% (n = 120,000);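 active = inhibition above the batch mean plus 3 SD, and confirmed as a hit on visual image review, cut at about 43% in these data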;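 also: 0% = TNF-stimulated DMSO wells and 100% = unstimulated control wells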
Phagocyt inh = macrophage phagocytosis inhibition. inhibition, % at 5 µM. J774A.1 macrophage IgG-bead phagocytosis, imaging. actives 0.07% (n = 110,000);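 active = inhibition above the mean of the plate negative controls plus 5 SD, cut at about 13% in these data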;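 also: phagocytic index as fraction of beads internalized from green versus red external bead signal; plate controls were DMSO negative control for no effect and cytochalasin-D positive control for full effect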
cytoskel mod = alters cytoskeleton assembly in HUVEC cells | HUVEC TNFa F-actin phalloidin imaging, high content | inhibition, % at 2 µM | actives 0.18% (n = 91,000) | AID 836;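 active = inhibition above the batch mean plus 3 SD and confirmed as a hit by visual image inspection, cut at about 30% in these data, passing the limit was not always enough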
sdo1 rescue conf = confirmation of growth rescue in SDO1-depleted yeast, bone marrow failure; S. cerevisiae JHY4D (SDO1-depleted) growth rescue, OD600, 30 h; hits give high values; efflux-deficient strain, SNQ2 and PDR5 mutated; actives 44% (n = 440); shares compounds with SDO1 yeast rescue; OD recovery (no concentration beside the values); AID 949;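 active = yeast growth recovered at 30 hours, either rising with dose fitted slope above 0.001 or with average optical density gain above 0.07, some results past the limit were not filed as active; inactive = growth falling with dose or no effect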;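 also: gain in OD600 from 0 h to 30 h averaged across all seven doses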
An asterisk follows results filed as active. A selection: hits, their analogues and other compounds. The true share with any hit is near 0.96%.

What do the screens show for `O=C(CSc1cn(Cc2ccccc2)c2ccccc12)N1CCOCC1`?
sEH inh: 12; sEH activator: -11; SDO1 yeast rescue: -0.09; Phagocyt inh: 0; cytoskel mod: 13

What do the screens show for `CC1=C(C)CC(C(=O)NCc2ccc3c(c2)OCO3)C(C(=O)O)C1` (stereo unspecified)?
sEH inh: -1; sEH activator: 4; SDO1 yeast rescue: 2.3; E-sel TNF inh: -4; Phagocyt inh: 0; cytoskel mod: -5; sdo1 rescue conf: 0.075*

How did Cc1c(C(=O)NC2CCCc3ccccc32)oc2ccc(S(=O)(=O)N3CCCCC3)cc12 (stereo unspecified) do in these assays?
SDO1 yeast rescue: 9.3*; E-sel TNF inh: -16; Phagocyt inh: 0; sdo1 rescue conf: 0.092*

What do the screens show for `CCOC(=O)[C@@H]1C(c2c(OC)cc(OC)cc2OC)=NO[C@@H]1C(=O)OCC`?
SDO1 yeast rescue: 6*; Phagocyt inh: -1; sdo1 rescue conf: 0.071*

How did O=C(NCc1ccc(Cl)cc1)c1ccccc1CCc1ccccc1 do in these assays?
SDO1 yeast rescue: -1.3; Phagocyt inh: -2

What do the screens show for `COc1ccc(CCNC(=O)Nc2ccccc2[N+](=O)[O-])cc1`?
E-sel TNF inh: 12

How did C=CCNC(=O)COC(=O)/C=C/c1cccs1 do in these assays?
E-sel TNF inh: -36

What do the screens show for `CCOC(=O)c1nsnc1NCCSC(=N)N`?
SDO1 yeast rescue: 6.2*; Phagocyt inh: -2; sdo1 rescue conf: 0.094*

What do the screens show for `CCOC(=O)c1c(NC(=O)CSc2ncn[nH]2)sc(C)c1C`?
sEH inh: -4; sEH activator: 3; SDO1 yeast rescue: -0.92; E-sel TNF inh: -13; Phagocyt inh: 0

What do the screens show for `CCOC(=O)c1sc2nc3c(SCC(=O)O)cc(C(=O)c4cc(F)ccc4O)cn3c(=O)c2c1C`?
SDO1 yeast rescue: 3.1*; Phagocyt inh: -3; sdo1 rescue conf: 0.069

Results for COc1ccc(NC(=O)CSc2nccc(C)n2)cc1 ?
sEH inh: -2; sEH activator: 3; SDO1 yeast rescue: 1.9; E-sel TNF inh: 25; Phagocyt inh: -1; cytoskel mod: -14; sdo1 rescue conf: 0.036

Results for O=C(C1CCCCC1)N1CCN(C(=O)C2CCCCC2)CC1 ?
sEH inh: 5; sEH activator: -8; SDO1 yeast rescue: 11*; E-sel TNF inh: 1; Phagocyt inh: 2; cytoskel mod: 40; sdo1 rescue conf: 0.041

Results for CCN1CCCC1CNC(=O)CCNC(=O)c1cc(OC)c(OC)c(OC)c1 (stereo unspecified) ?
sEH inh: 5; sEH activator: -6; SDO1 yeast rescue: 3.3*; E-sel TNF inh: 1; Phagocyt inh: -1; cytoskel mod: 2; sdo1 rescue conf: 0.083*

How did CCOC(=O)c1c(NC(=O)CSc2nc3c(c(=O)n(C)c(=O)n3C)n2C(C)C)sc(C)c1C do in these assays?
sEH inh: -4; sEH activator: 3; SDO1 yeast rescue: -0.41; E-sel TNF inh: -4; cytoskel mod: -3

What do the screens show for `CN(C)CCN1C(=O)C(=O)/C(=C(/O)c2ccc(F)cc2)C1c1ccccc1` (stereo unspecified)?
sEH inh: -10; sEH activator: 13; SDO1 yeast rescue: 0.2; E-sel TNF inh: 16; Phagocyt inh: -1; cytoskel mod: -34

What do the screens show for `CCN(CC)S(=O)(=O)c1ccc(-c2nnc(SCC(=O)c3ccc(OC)cc3)o2)cc1`?
sEH inh: 6; sEH activator: -5; SDO1 yeast rescue: -0.24; E-sel TNF inh: -56; Phagocyt inh: 2; cytoskel mod: -3

What do the screens show for `CN(C)CC(C)(C)CNS(=O)(=O)c1cccc2nsnc12`?
SDO1 yeast rescue: -0.34; E-sel TNF inh: 2; Phagocyt inh: -4

Results for O=S(=O)(c1ccc(Cl)c(NC(=S)Nc2cccc(O)c2)c1)N1CCOCC1 ?
SDO1 yeast rescue: 15*; E-sel TNF inh: -13; Phagocyt inh: -1; sdo1 rescue conf: 0.04

How did COc1cc(-c2nnc(SCC(=O)Nc3ccc4c(c3)OCCO4)o2)cc(OC)c1OC do in these assays?
sEH inh: -2; sEH activator: 5; SDO1 yeast rescue: 1.2; E-sel TNF inh: -17; cytoskel mod: 7
